PME-1 primary: blocks human protein phosphatase methylesterase 1. Q9Y570. recombinant PME-1, FP-Rh probe fluorescence polarization. inhibition, % at 5.9 µM. hit rate 0.53% among 320,000;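 active means inhibition above the campaign mean of all compounds plus 3 SD, cut at about 26% in these data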;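 further: competitive labeling of PME-1 active site by serine hydrolase directed probe; inhibitors block probe labeling so polarization falls and inhibition rises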
Target sequence (Q9Y570 whole entry, looked up): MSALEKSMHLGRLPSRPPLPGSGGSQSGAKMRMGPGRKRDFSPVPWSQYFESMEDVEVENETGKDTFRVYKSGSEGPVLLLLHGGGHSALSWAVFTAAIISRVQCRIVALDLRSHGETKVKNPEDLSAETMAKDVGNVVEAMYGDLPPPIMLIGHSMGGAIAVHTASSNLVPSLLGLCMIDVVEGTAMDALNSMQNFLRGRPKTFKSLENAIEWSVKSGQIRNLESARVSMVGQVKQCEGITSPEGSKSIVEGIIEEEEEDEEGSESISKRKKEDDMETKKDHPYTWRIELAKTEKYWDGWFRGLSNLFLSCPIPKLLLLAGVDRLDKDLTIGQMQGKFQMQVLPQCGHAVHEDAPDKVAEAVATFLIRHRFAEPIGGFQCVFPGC
PAD4 FP inh: PAD4 (human) enzyme inhibition. hit rate 0.41% among 330,000. recombinant PAD4, RCA probe fluorescence polarization. inhibition, % at 6.36 µM. Q9UM07;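 active means percent inhibition above a cutoff equal to the mean of all tested compounds plus 3 SD, cut at about 15% in these data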
Fam108B counter: counter-screen for RBBP9 inhibitors: inhibitors of mouse Fam108B. recombinant Fam108B, FP-Rh probe fluorescence polarization. inhibition, % at 9.51 µM. AID 1947. hit rate 0.33% among 300,000;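 active means inhibition above the screen mean inhibition plus 3 SD, computed separately per campaign, cut at about 18% in these data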;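 further: inhibitors lower polarization as less probe binds the enzyme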
LYPLA2 counter: blocks human lysophospholipase 2, a PME1 counter-screen; O95372; hit rate 0.38% among 320,000; inhibition, % at 5.9 µM; AID 2177; recombinant LYPLA2, FP-Rh probe fluorescence polarization;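 active means inhibition above the screen-wide mean plus 3 SD, limit set per campaign, cut at about 26% in these data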
GSTO1 counter: counter-screen for RBBP9 inhibitors: inhibitors of human GSTO1 | hit rate 1.1% among 300,000 | recombinant GSTO1, activity-based probe fluorescence polarization | inhibition, % at 5.96 µM | P78417;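 active means inhibition above the campaign mean inhibition plus 3 SD, cut at about 35% in these data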
LYPLA1 inh: blocks human lysophospholipase 1, a PME1 counter-screen; hit rate 0.16% among 320,000; recombinant LYPLA1, FP-Rh probe fluorescence polarization; inhibition, % at 5.9 µM; AID 2174;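 active means inhibition above the mean of all tested compounds plus 3 SD, set per campaign, cut at about 14% in these data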;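 further: inhibitors block serine hydrolase probe labeling of LYPLA1 so polarization falls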
Hits are given with their value. Most compounds without a hit are left out; they make up all but 1.8% or so of the library.

Results for CCn1c(=O)c(C(=O)CN2CC(C)OC(C)C2)c(N)n(Cc2ccccc2)c1=O (centres undefined) ?
PME-1 primary: inactive; PAD4 FP inh: inactive; Fam108B counter: inactive; LYPLA2 counter: inactive; GSTO1 counter: inactive; LYPLA1 inh: inactive

How did Cc1ccc(NS(=O)(=O)c2ccc3c(c2)oc(=O)n3C)cc1C do in these assays?
PME-1 primary: inactive; PAD4 FP inh: inactive; Fam108B counter: inactive; LYPLA2 counter: inactive; GSTO1 counter: 37; LYPLA1 inh: inactive

How did COc1cc(/C=N\NC(=O)c2ccc(Cl)cc2)ccc1Oc1ccc([N+](=O)[O-])cn1 do in these assays?
PME-1 primary: inactive; PAD4 FP inh: inactive; Fam108B counter: inactive; LYPLA2 counter: inactive; GSTO1 counter: inactive; LYPLA1 inh: inactive

How did COc1ccc(/C=N/Nc2nc3ccccc3o2)cc1O do in these assays?
PME-1 primary: 48; PAD4 FP inh: inactive; Fam108B counter: inactive; LYPLA2 counter: inactive; GSTO1 counter: inactive; LYPLA1 inh: inactive

How did CCN(C(=O)c1cccc(S(=O)(=O)N2CCc3ccccc32)c1)C1CCS(=O)(=O)C1 (centres undefined) do in these assays?
PME-1 primary: inactive; PAD4 FP inh: inactive; LYPLA2 counter: inactive; LYPLA1 inh: inactive

What do the screens show for `Cc1ccc(SCC2=NN(c3nc(C)cc(C)n3)C(=O)C2)cc1`?
PME-1 primary: inactive; PAD4 FP inh: inactive; Fam108B counter: inactive; LYPLA2 counter: inactive; GSTO1 counter: 37; LYPLA1 inh: inactive

What do the screens show for `CC(NC(=O)COC(=O)c1ccc([N+](=O)[O-])s1)c1ccccc1` (centres undefined)?
PME-1 primary: inactive; PAD4 FP inh: inactive; Fam108B counter: inactive; LYPLA2 counter: inactive; GSTO1 counter: 44; LYPLA1 inh: inactive

Results for Cc1ccc(S(=O)(=O)N2[C@@H](c3ccc(C(C)(C)C)cc3)C(C(=O)O)=CC[C@H]2c2ccc3c(c2)OCO3)cc1 ?
PAD4 FP inh: inactive

How did CCOC(=O)c1c(OCC)[nH]c2c1cc(O)c1ccccc12 do in these assays?
PME-1 primary: 39; PAD4 FP inh: inactive; Fam108B counter: inactive; LYPLA2 counter: inactive; GSTO1 counter: inactive; LYPLA1 inh: inactive

What do the screens show for `O=C(Oc1ccccc1O)c1cccc2ccccc12`?
PME-1 primary: inactive; PAD4 FP inh: inactive; Fam108B counter: inactive; LYPLA2 counter: inactive; GSTO1 counter: 59; LYPLA1 inh: inactive

How did CC1(C)Cc2c(sc3nc(SCC(=O)O)[nH]c(=O)c23)CO1 do in these assays?
PME-1 primary: inactive; PAD4 FP inh: inactive; Fam108B counter: inactive; LYPLA2 counter: inactive; GSTO1 counter: 36; LYPLA1 inh: inactive

Results for COc1cccc(NC2=C(NCCO)C(=O)c3ccccc3C2=O)c1 ?
PME-1 primary: inactive; PAD4 FP inh: inactive; Fam108B counter: inactive; LYPLA2 counter: inactive; GSTO1 counter: inactive; LYPLA1 inh: inactive

Results for COc1cc(/C=N/NC(=O)c2cc(-c3ccco3)nc3ccccc23)cc(OC)c1O ?
PME-1 primary: inactive; PAD4 FP inh: inactive; Fam108B counter: inactive; LYPLA2 counter: inactive; GSTO1 counter: inactive; LYPLA1 inh: inactive

How did CC1CC(C)CN(C(=O)C(Cc2ccccc2)NC(=O)c2ccccc2)C1 (centres undefined) do in these assays?
PME-1 primary: inactive; PAD4 FP inh: inactive; Fam108B counter: inactive; LYPLA2 counter: inactive; GSTO1 counter: inactive; LYPLA1 inh: inactive

What do the screens show for `Cc1c(C(=O)O)cccc1-c1ccc(/C=C2\SC(=O)NC2=O)o1`?
PME-1 primary: inactive; PAD4 FP inh: inactive; Fam108B counter: inactive; LYPLA2 counter: inactive; GSTO1 counter: 35; LYPLA1 inh: inactive

How did CCCC(=O)NC(c1ccccc1Cl)c1c(O)ccc2ccccc12 (centres undefined) do in these assays?
PME-1 primary: 60.5; PAD4 FP inh: inactive; Fam108B counter: inactive; LYPLA2 counter: inactive; GSTO1 counter: inactive; LYPLA1 inh: inactive

Results for CCOC(=O)CSc1nc2sc3c(c2c(=O)[nH]1)CC(C)(CC)OC3 (centres undefined) ?
PME-1 primary: inactive; PAD4 FP inh: inactive; Fam108B counter: inactive; LYPLA2 counter: inactive; GSTO1 counter: inactive; LYPLA1 inh: inactive

What do the screens show for `COc1ccccc1C1Nc2cccc3cccc(c23)N1`?
PME-1 primary: inactive; PAD4 FP inh: inactive; Fam108B counter: inactive; LYPLA2 counter: inactive; GSTO1 counter: 50; LYPLA1 inh: inactive

How did COc1cccc(-c2ccc(NC(=O)C3CCCN(Cc4ccc(CO)o4)C3)cc2)c1 (centres undefined) do in these assays?
PME-1 primary: inactive; PAD4 FP inh: inactive; Fam108B counter: inactive; LYPLA2 counter: inactive; GSTO1 counter: inactive; LYPLA1 inh: inactive
